This is an account of results in PubChem BioAssay (NCI).

The panel holds about 83,000 compounds, 20% with a hit somewhere; the sample as a whole holds those more often.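 Method: cells in 96-well plates; compound added at one concentration; 48 h incubation; percent growth measured; values under 10 scored active.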 A number with no mark means an inactive call. The source made the active and inactive calls.

For the assay, the system named is KM12 colon. Description: NCI-60 one-dose screen, 48 h (100 = growth as untreated, 0 = no growth, -100 = all killed). Conditions: 10 µM unless noted.
Take `Cc1ccc(C)c(-c2csc(Nc3ccc(C)c(C)c3)n2)c1`: the growth was 59.5%.

Take `COc1ccc(-c2nnc(COc3ccc(C(=O)/C=C/c4ccco4)cc3)o2)cc1`: the growth is 18.2%.

`O=C1/C=C/[C@@H](O)[C@@H]2C[C@@H](O)C[C@H]2/C=C/CCCCO1`: the growth was -51.1% (active). For `COc1ccc(CCN2C(=O)CCSC2=S)cc1` the value was 0.314% (active). As for `COc1ccc(/C=C/C(=O)c2ccc3cc(OC)c(OC)cc3c2)cc1OC`, the figure is 21.5%. With `CC(C)c1ccc(S(=O)(=O)NC(=O)NC2CCCC2)cc1`, the growth was 103%.

Regarding `CCN1CCN(c2cc(C)c3cc(NC(=O)c4ccc(OC)c(OC)c4)ccc3n2)CC1`, the growth is 26.2%. For the compound `CCOC(=O)c1c2c(c(C)n1Cc1ccc(OC)cc1)-c1oncc1CC2`, the growth is 87.9%. With `COC(=O)/C(=C\c1c(C)[nH]c2ccccc12)S(=O)(=O)c1ccccc1`, the growth was -13.2% (active). On to `O=C(NCCCN1CCC(N2CCCCC2)CC1)C1=Cc2cc(Br)ccc2OC1`, for which the growth was 12.4%. Take `O=C(Nc1ccc(-c2nc3cc4ccccc4cc3[nH]2)cc1)c1cccc(Br)c1`: the growth was 39.8%. Regarding `Nc1nc(-c2cnccn2)nn1-c1nc2ccccc2s1`, the growth is 101%.

Turning to `CCCCN1CCN(c2ccc3nc(-c4ccc5nc(-c6ccc(C(F)(F)F)cc6)[nH]c5c4)[nH]c3c2)CC1`, the growth was -88.3% (active).

For `O=C(Nc1ccc(N2CCNCC2)cn1)c1[nH]ncc1Nc1ncnc2sccc12`, the growth is 57.3%.

Consider `CCOC(=O)CSc1c(-c2ccccc2)c2cc(Cl)ccc2[nH]c1=O`, for which the growth was 98.1%. As for `O=C1Nc2ccccc2/C1=C/c1ccc[nH]1`, the figure is 10.4%. On to `NC(CCc1nc2ccccc2c(=O)[nH]1)C(=O)O` (centres undefined), for which the growth was 112%.

Consider `CCCSC1=NC2C(N(CC)C(=O)N2CC)N1/N=C/C=C/c1ccccc1[N+](=O)[O-]` (centres undefined), for which the growth is 14.9%. As for `COc1cccc(/C(C#N)=C/c2nc3c(N4CCOCC4)nc(Cl)nc3n2C)c1`, the figure is 16.2%; as for `CN1CCN(Cc2ccc(NC(=O)c3[nH]ncc3Nc3cc(OC4CCCC4)ncn3)cc2)CC1`, 21.9%; as for `COc1cccc(C(=O)NC(c2ccc(C)cc2)c2cc(Cl)c3cccnc3c2O)c1` (centres undefined), 20.7%. As for `COc1ccc(-c2nsc3c2NC(=O)CC3c2ccsc2)cc1` (centres undefined), the figure is 8.01% (active); as for `COc1cc(C2C(C#N)=C(N)OC3=C2C(=O)c2ccccc2C3=O)cc(OC)c1O` (centres undefined), 14%; as for `CCN(CC)c1cc(C)c2cc(NC(=O)c3cccc(OC)c3)ccc2n1`, 88.5%. In the case of `CCCCNc1nc(NC(C)(C)C)nc(NC(C)(C)C)n1`, the growth is 63.8%. As to `CC(=O)n1cc(-c2c[nH]c3ccccc23)c(-c2ccc(Cl)cc2)n1`, the growth was 84.8%. As to `COc1cccc(C2=NN3C(C2)c2ccccc2OC3c2ccc(/C=C3\SC(=O)NC3=O)cc2)c1` (centres undefined), the growth was 94.6%. For `COC(=O)/C(CCC=C(C)C)=C1\[C@@H](OC(C)=O)C[C@@]2(C)[C@H]1C[C@@H](O)[C@H]1[C@@]3(C)CC[C@H](NCCCNCCCCNCCCN)[C@@H](C)[C@@H]3CC[C@@]12C`, the growth is 21.7%.

With `CN1C(=O)N(C)C2Nn3c(s/c(=C\c4ccc(Cl)cc4Cl)c3=O)=NC21` (centres undefined), the growth was 28.7%. In the case of `O=C(Nc1nc2c(s1)CCc1c-2c(Br)n(Cc2ccccc2)c1Br)c1ccccc1`, the growth was 65.5%. `S=C1NC2(c3ccccc3)CCC(=S)N2c2ccccc21` (centres undefined): the growth was 108%. For `Nc1ccccc1-c1ccc(-c2ccc(Cl)cc2)c2c1[nH]c1ccccc12` the value was 66.6%; for `O=C1Nc2ccccc2/C1=C/c1cccs1`, 77.1%. In the case of `OCCNc1nc(Nc2ccc(C3=NN(c4cc(Cl)cc(Cl)c4)C(c4ccc(C(F)(F)F)cc4)C3)cc2)nc(N2CCOCC2)n1` (centres undefined), the growth was 68.6%.

`COc1ccc(-c2nsc3c2NC(=O)CC3c2ccc3c(c2)OCCO3)cc1` (centres undefined): the growth was 20.6%. As for `COc1cc(/C=C2\CN(C)C/C(=C\c3cc(CN4CCCCC4)c(O)c(OC)c3)C2=O)cc(CN2CCCCC2)c1O`, the figure is 5.98% (active); as for `CCCCOCc1cc(CN2CCN(C)CC2)c(O)c2ncccc12`, 40.6%. For the compound `NCCNc1nc2ccccc2c2c(=O)c3cc(F)cc(Cl)c3sc12`, the growth was -82.6% (active). As for `CNC(=O)c1cc(Oc2ccc(CC(=O)Nc3cc(C(C)(C)C)cn3C)cc2)ccn1`, the growth is 86.3%.
